This is an account of results in the supplement of paper PMC12645437, “Orthogonal IMiD-Degron Pairs Induce Selective Protein Degradation in Cells” (ACS Chemical Biology, 2025).

The target of the assay is T1, CRBN, Q96SW2.
T1 chain: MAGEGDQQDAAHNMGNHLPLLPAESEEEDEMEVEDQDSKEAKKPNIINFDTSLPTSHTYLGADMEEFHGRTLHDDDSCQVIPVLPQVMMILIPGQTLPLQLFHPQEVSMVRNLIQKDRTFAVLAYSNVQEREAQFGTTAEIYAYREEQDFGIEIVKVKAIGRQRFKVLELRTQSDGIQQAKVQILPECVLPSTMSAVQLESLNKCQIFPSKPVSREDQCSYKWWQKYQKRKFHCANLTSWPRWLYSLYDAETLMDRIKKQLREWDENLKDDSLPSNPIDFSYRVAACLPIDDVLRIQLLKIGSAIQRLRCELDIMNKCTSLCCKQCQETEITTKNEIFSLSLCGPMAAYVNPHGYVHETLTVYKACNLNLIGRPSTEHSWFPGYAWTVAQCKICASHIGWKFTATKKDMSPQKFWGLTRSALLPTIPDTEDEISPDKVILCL
In words: log2 fold change of degron read counts, EGFP-low vs EGFP+ sorted cells (limma voom), compound-induced degradation; higher = more compound-induced degradation of the degron-EGFP fusion; degrons are variants of IKZF1/3 zinc finger 2; compound dose not given here. The settings on record: Jurkat, 18 h.

Where [1] appears, read: compound: compound 19 (5-tert-butyl-thalidomide).
[2] abbreviates: compound: compound 22 (5-morpholino-thalidomide).
[3] abbreviates: compound: compound 33 (diphenyl IMiD analogue).

In all, about 8,300 sequences were measured (“log2 fold change of degron read counts, EGFP-low vs EGFP+ sorted cells (limma voom), compound-induced degradation”: median about -1.1, highest 2% from about 3.2 on). This is one part of a sample in which the highest values are shown more often than they occur.
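Note: pooled lentiviral library of zinc finger degron-EGFP fusions in mCherry-positive Jurkat cells, FACS-sorted after compound exposure, with degron abundance counted by next-generation sequencing.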

As for FICPQCGADFTQKGNLLRHIKL [46F_47I_49P_50Q_52G_53A_54D_55F_67L_, Q9UKT9], the “log2 fold change of degron read counts” value reads like this: under setting [1], -3.68; under setting [2], -2.36; under setting [3], -1.84; (compound: thalidomide) -2.04.
Taken in the same sequence, the figures for FFCPICGHLFTQKGNLLRHIKL [46F_47F_49P_50I_52G_53H_54L_55F_67L_, Q9UKT9] were -0.994, -0.746, -0.828 and -1.02.
Consider LLCEICGFFCTQKGNLLRHIKL [46L_47L_49E_50I_52G_53F_54F_55C_67L_, Q9UKT9], for which the “log2 fold change of degron read counts” value reads like this: under setting [1], -0.357; under setting [2], -0.957; under setting [3], -0.00991; (compound: thalidomide) 0.351.
As for FMCDICGAMFTQKGNLLRHIKL [46F_47M_49D_50I_52G_53A_54M_55F_67L_, Q9UKT9], the “log2 fold change of degron read counts” value is, setting by setting: under setting [1], -1.51; under setting [2], -1.89; under setting [3], 0.647; (compound: thalidomide) -1.45.
Taken in the same sequence, the figures for FGCPICGRQFTQKGNLLRHIKL [46F_47G_49P_50I_52G_53R_54Q_55F_67L_, Q9UKT9] were 2.87, 0.813, 0.341 and -0.4.
The corresponding values for LECPICGFVCTQKGNLLRHIKL [46L_47E_49P_50I_52G_53F_54V_55C_67L_, Q9UKT9] are -0.508, -0.452, 1.81 and 2.84.
As for FRCPVCGAYFTQKGNLLRHIKL [46F_47R_49P_50V_52G_53A_54Y_55F_67L_, Q9UKT9], the “log2 fold change of degron read counts” value was -0.775 under setting [1], 0.429 under setting [2], 1.02 under setting [3] and 1.64 (compound: thalidomide).
Taken in the same sequence, the figures for LHCEICGFQCTQKGNLLRHIKL [46L_47H_49E_50I_52G_53F_54Q_55C_67L_, Q9UKT9] were 2.39, 2.27, 1.7 and 1.64.
The corresponding values for LCCNQCGFNCTQKGNLLRHIKL [46L_47C_49N_50Q_52G_53F_54N_55C_67L_, Q9UKT9] are -2, -2.61, -2.13 and -1.77.
The corresponding values for FTCDVCGARFTQKGNLLRHIKL [46F_47T_49D_50V_52G_53A_54R_55F_67L_, Q9UKT9] are 0.31, 1.8, 0.304 and 1.36.
On to FFCEICGHRFTQKGNLLRHIKL [46F_47F_49E_50I_52G_53H_54R_55F_67L_, Q9UKT9], for which the “log2 fold change of degron read counts” value by setting is: under setting [1], -1.06; under setting [2], -1.44; under setting [3], -1.47; (compound: thalidomide) -1.72.
Taken in the same sequence, the figures for FDCPICGAVFTQKGNLLRHIKL [46F_47D_49P_50I_52G_53A_54V_55F_67L_, Q9UKT9] were 0.604, 0.176, 1.99 and 1.81.
The corresponding values for FICEVCGAPFTQKGNLLRHIKL [46F_47I_49E_50V_52G_53A_54P_55F_67L_, Q9UKT9] are 2.03, 3.48, 2.78 and 3.17.
Taken in the same sequence, the figures for FACEVCGAPFTQKGNLLRHIKL [46F_47A_49E_50V_52G_53A_54P_55F_67L_, Q9UKT9] were 3.19, 1.62, -0.375 and 0.871.
For the sequence FTCEVCGAPFTQKGNLLRHIKL [46F_47T_49E_50V_52G_53A_54P_55F_67L_, Q9UKT9], the “log2 fold change of degron read counts” value was found to be 2.16 under setting [1], 3.25 under setting [2], 1.81 under setting [3] and 2.71 (compound: thalidomide).
The corresponding values for FSCEVCGAPFTQKGNLLRHIKL [46F_47S_49E_50V_52G_53A_54P_55F_67L_, Q9UKT9] are 2.89, 2.01, 0.358 and 1.1.
Taken in the same sequence, the figures for FNCEVCGAPFTQKGNLLRHIKL [46F_47N_49E_50V_52G_53A_54P_55F_67L_, Q9UKT9] were 2.7, 1.8, 0.0261 and 0.847.
Take FTCNVCGAPFTQKGNLLRHIKL [46F_47T_49N_50V_52G_53A_54P_55F_67L_, Q9UKT9]: the “log2 fold change of degron read counts” value worked out at 0.145 under setting [1], 1.49 under setting [2], 0.972 under setting [3] and 1.51 (compound: thalidomide).
Regarding FFCEVCGAPFTQKGNLLRHIKL [46F_47F_49E_50V_52G_53A_54P_55F_67L_, Q9UKT9], the “log2 fold change of degron read counts” value runs as follows: under setting [1], 4; under setting [2], 3.18; under setting [3], 1.98; (compound: thalidomide) 1.73.
Taken in the same sequence, the figures for FCCNVCGAPFTQKGNLLRHIKL [46F_47C_49N_50V_52G_53A_54P_55F_67L_, Q9UKT9] were 1.3, 0.686, -0.00676 and 0.263.
The corresponding values for FDCEVCGAPFTQKGNLLRHIKL [46F_47D_49E_50V_52G_53A_54P_55F_67L_, Q9UKT9] are 0.668, -1.2, -1.15 and -0.746.
Take FHCEVCGAPFTQKGNLLRHIKL [46F_47H_49E_50V_52G_53A_54P_55F_67L_, Q9UKT9]: the “log2 fold change of degron read counts” value runs as follows: under setting [1], 3.54; under setting [2], 3.17; under setting [3], 2.03; (compound: thalidomide) 1.38.
Taken in the same sequence, the figures for FFCEVCGADFTQKGNLLRHIKL [46F_47F_49E_50V_52G_53A_54D_55F_67L_, Q9UKT9] were -0.0497, 0.23, -0.854 and -0.804.
The corresponding values for FMCDVCGACFTQKGNLLRHIKL [46F_47M_49D_50V_52G_53A_54C_55F_67L_, Q9UKT9] are -1.81, -1.41, 0.979 and -1.1.
The corresponding values for FICNQCGAEFTQKGNLLRHIKL [46F_47I_49N_50Q_52G_53A_54E_55F_67L_, Q9UKT9] are -3.37, -3.09, -2.19 and -1.75.
Take FHCEICGAWFTQKGNLLRHIKL [46F_47H_49E_50I_52G_53A_54W_55F_67L_, Q9UKT9]: the “log2 fold change of degron read counts” value is -0.982 under setting [1], -1.57 under setting [2], -0.784 under setting [3] and -2.02 (compound: thalidomide).
Turning to FLCEVCGAPFTQKGNLLRHIKL [46F_47L_49E_50V_52G_53A_54P_55F_67L_, Q9UKT9], the “log2 fold change of degron read counts” value under setting [1] amounted to 2.39, the “log2 fold change of degron read counts” value under setting [2] is 2.45, the “log2 fold change of degron read counts” value under setting [3] was 2.33 and the “log2 fold change of degron read counts” value (compound: thalidomide) amounted to 2.97.
On to FWCEVCGAPFTQKGNLLRHIKL [46F_47W_49E_50V_52G_53A_54P_55F_67L_, Q9UKT9], for which the “log2 fold change of degron read counts” value is 3.08 under setting [1], 2.92 under setting [2], 1.89 under setting [3] and 1.01 (compound: thalidomide).
Turning to FCCEVCGAPFTQKGNLLRHIKL [46F_47C_49E_50V_52G_53A_54P_55F_67L_, Q9UKT9], the “log2 fold change of degron read counts” value was 3.23 under setting [1], 2.09 under setting [2], 0.726 under setting [3] and 1.26 (compound: thalidomide).
Take FGCEVCGAPFTQKGNLLRHIKL [46F_47G_49E_50V_52G_53A_54P_55F_67L_, Q9UKT9]: the “log2 fold change of degron read counts” value was 0.82 under setting [1], -0.556 under setting [2], -1.51 under setting [3] and -1.08 (compound: thalidomide).
The corresponding values for FQCEVCGAPFTQKGNLLRHIKL [46F_47Q_49E_50V_52G_53A_54P_55F_67L_, Q9UKT9] are 3.05, 3.49, 1.41 and 3.53.
The corresponding values for FRCEVCGADFTQKGNLLRHIKL [46F_47R_49E_50V_52G_53A_54D_55F_67L_, Q9UKT9] are -1.68, -1.6, 1.33 and 0.331.
Taken in the same sequence, the figures for FRCEVCGAPFTQKGNLLRHIKL [46F_47R_49E_50V_52G_53A_54P_55F_67L_, Q9UKT9] were 3.45, 3.6, 3.39 and 3.62.
Turning to FYCEVCGAPFTQKGNLLRHIKL [46F_47Y_49E_50V_52G_53A_54P_55F_67L_, Q9UKT9], the “log2 fold change of degron read counts” value amounted to 3.69 under setting [1], 3.45 under setting [2], 2.63 under setting [3] and 1.63 (compound: thalidomide).
As for FVCEVCGAPFTQKGNLLRHIKL [46F_47V_49E_50V_52G_53A_54P_55F_67L_, Q9UKT9], the “log2 fold change of degron read counts” value runs as follows: under setting [1], 2.23; under setting [2], 3.61; under setting [3], 2.24; (compound: thalidomide) 3.07.
